# CRFBP-R2 agonist: agonists of CRF-BP/CRF-R2 complex, primary screen, cell-based, HEK293, calcium dye fluorescence, uHTS; CRF-binding protein / CRF receptor 2 complex (human); calcium dye fluorescence (FLIPR); percent of saturating CRF peptide response; activation, % at 13.2 µM; 0.46% of 350,000 active; AID 588473, 2011;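 active = activation of at least 50%, plus an integration ratio under a set limit after plate pattern correction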;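 also: plate controls were neutral control wells without compound for no effect and CRF at EC100 for full effect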
# CRFBP-R2 block: antagonists of CRF-BP/CRF-R2 complex, primary screen, cell-based, HEK293, calcium dye fluorescence, uHTS. CRF-induced calcium fluorescence. inhibition, % at 11.8 µM. 0.59% of 350,000 active. AID 588475, 2011;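 active = inhibition of the ligand-induced calcium signal above about 50% at the single tested concentration, limit read from the data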
# Cardiac RTF inh: cardiac RTF calcium sensitivity inhibitors, primary screen, biochemical, IANBD-TnC fluorescence, EC70 calcium; inhibition, % at 7.15 µM; AID 493244, 2011; IANBD-labeled cardiac RTF, Ca2+ fluorescence; Troponin I, cardiac muscle (Homo sapiens) + Troponin T, cardiac muscle (Homo sapiens) + …; 0.12% of 340,000 active;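 active = inhibition above the mean inhibition of all tested compounds plus 3 SD, cut at about 17% in these data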;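 also: assay run at fixed EC70 calcium of 1.6 mM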
# ANO1 activ: TMEM16A chloride channel activators or potentiators, primary screen, cell-based, HTS; Anoctamin-1 (Mus musculus), Q8BHY3; HEK293 TMEM16A/YFP-H148Q/I152L, iodide quench fluorescence; stronger effect = lower value; B-score at 10 µM; 0.3% of 340,000 active; AID 623877, 2012;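 active = fluorescence-ratio B-score plate-corrected deviation score at least 3 library SD below zero, with starting fluorescence score within 5 deviations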;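 also: channel opened by trigger with iodide after compound preincubation; score built on the fluorescence ratio of max minus min over baseline; more negative score means more quench and so TMEM16A activation or potentiation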
# ANO1 block: TMEM16A chloride channel inhibitors, primary screen, cell-based, HTS. HEK293 TMEM16A/YFP iodide influx fluorescence, ionomycin. normalized B-score (activity score, 25-100; higher = stronger inhibition) at 10 µM. 1.2% of 310,000 active. AID 588511, 2011;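 active = ratio plate-corrected score three or more library SD toward inhibition, starting fluorescence score within five deviations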;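 also: score derived from kinetic fluorescence span divided by baseline fluorescence per well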
# RTF Ca sens act: cardiac RTF calcium sensitivity activators, primary screen, biochemical, IANBD-TnC fluorescence, EC20 calcium | Troponin I, cardiac muscle (Homo sapiens) + Troponin T, cardiac muscle (Homo sapiens) + … | IANBD-labeled TnC RTF fluorescence at EC20 calcium; 0% EC20 calcium, 100% full calcium | activation, % at 7.2 µM | 0.24% of 340,000 active | AID 493008, 2010;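 active = activation above the mean over all tested compounds plus 3 SD, cut at about 30% in these data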;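 also: rise in fluorescence read as greater calcium sensitivity of cardiac thin filaments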
# * marks the source's active call; other numbers are inactive results; i = inactive; · = no result given. In the library only some 2.4% were active in any assay of this set; here they are far more common.
SMILES,CRFBP-R2 agonist,CRFBP-R2 block,Cardiac RTF inh,ANO1 activ,ANO1 block,RTF Ca sens act
O=C(Nc1cccc(Cl)c1)Nc1csc([N+](=O)[O-])c1,25,37,·,i,i,·
CCn1c(SCC(=O)N2CCCCC2)nc2c(c1=O)SCC2,-1,52*,-3,i,i,-3
CCC(=O)c1ccc(OCC(=O)NCCCN2CCOCC2)cc1,1,52*,-24,i,·,-4
CC(C)(C)OC(=O)COc1cc(O)c2c(=O)cc(-c3ccccc3)oc2c1,-1,-4,4,i,i,-2
CC(C)(/C=N/NC(=O)CSCc1ccc(Cl)cc1)CCC#N,0,0,9,i,i,0
N#C/C(=N\Nc1ccc([N+](=O)[O-])cc1)C(N)=S,12,57*,9,i,100*,-12
Cc1cc(N2CCC(C)CC2)nc(-c2ccccc2O)n1,1,-10,-15,i,i,-3
COc1ccc(C(=O)Nc2ccccc2C(=O)N2CCOCC2)cc1OC,0,4,-16,i,i,-2
COc1cccc(C(=O)NNC2=C(C(=O)C(F)(F)F)CCC2)c1,0,8,·,i,i,·
CCCn1c(=N)n(CC(O)COc2ccc(C)cc2)c2ccccc21 (stereo not drawn),0,51*,-4,i,i,12
CCc1ccccc1NCC(=O)Nc1ccccc1C(=O)OC,1,-5,-12,i,i,0
FC(F)(F)c1cc(CCN2CCNC[C@H]2Cc2cccc3ccccc23)cc(C(F)(F)F)c1,12,-17,-13,-9.7*,i,13
O=C(Nc1ccccc1SCC1CSc2nc3ccccc3c(=O)n21)c1ccccc1 (stereo not drawn),-3,67*,-5,i,i,-2
CCOC(=O)c1cnc2c(C#N)c(C)nn2c1C,-3,2,-3,-23*,i,1
Cc1ccc(NC(=O)CSc2nc(NS(=O)(=O)c3ccc(C)cc3)cc(=O)[nH]2)cc1,0,11,-4,i,i,-3
CCOCCn1c(SCc2ccccc2)nc2c1c(=O)[nH]c(=O)n2C,-4,-20,2,i,i,2
COC(=O)Cc1ccc(NC(=S)NCCCN2CCOCC2)cc1,-2,-6,-10,i,i,17
O=C(NCc1ccccc1)c1cccc(COc2ccc(Cl)cc2)c1,3,-1,-9,i,25*,0
Cc1nc(SCc2c(F)cccc2Cl)c2c(=O)n(C)c(=O)n(C)c2n1,0,34,-7,i,i,0
O=S(=O)(Nc1cc(Cl)ccc1-n1cncn1)c1ccccc1Cl,0,106*,1,i,·,2
O=C(N/N=C/c1cn(-c2ccccc2)nc1-c1cc2ccccc2o1)c1cccnc1,0,-42,8,i,i,-2
CCc1ccc(-n2cccc2/C=C2/C(=N)N3C(=NC2=O)SN=C3S(C)(=O)=O)cc1,1,37,8,i,100*,-3
CN(C)c1ccc(/C=C/c2cc[n+]([O-])cc2)cc1,·,·,·,·,i,·
CCCCCCn1c(=O)[nH]c2nc3cc(N)ccc3nc2c1=O,275*,-308,·,·,i,·
COc1ccc(NC(=S)N(Cc2ccc(N(C)C)cc2)Cc2ccco2)cc1,-2,32,-4,i,i,1
CCCc1nnc(NC(=O)c2cn(CC)c3cc(N4CCN(C)CC4)c(F)cc3c2=O)s1,-1,-2,·,i,i,·

# Assay outcomes deposited in PubChem by several laboratories.
